Some test systems named below: HCT-15 colon; HT29 colon; SNB-75 CNS; SNB-19 CNS; U251 CNS; PC-3 prostate; SK-MEL-5 melanoma; UACC-62 melanoma; LOX IMVI melanoma; SK-MEL-28 melanoma; SK-MEL-2 melanoma; EKVX NSCLC; SN12C renal; UO-31 renal; TK-10 renal; ACHN renal; CAKI-1 renal; A498 renal; CCRF-CEM leukemia; MOLT-4 leukemia.
Common to all, as to assay: NCI-60 one-dose screen, 48 h (100 = growth as untreated, 0 = no growth, -100 = all killed)
What all share (conditions): 10 µM unless noted

Compounds without any hit were thinned out: in the full panel of roughly 83,000, 20% have a hit.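 Each cell line was grown in a 96-well plate and treated with one concentration of compound for 48 hours. Values below 10 were considered active.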 Values without a mark were called inactive. Calls of active or inactive are those of the source.

Take `Nc1ncnc2c1N=C(c1ccc3c(c1)OCO3)CC(c1cccc(Nc3ccnc4cc(Cl)ccc34)c1)N2` (stereo not given): the growth is 36.4% in the experiment with HCT-15 colon; 27.8% in the experiment on HT29 colon; 74.6% in the experiment with SNB-75 CNS; 58.2% with SNB-19 CNS; 26.5% in the experiment on U251 CNS; 54.2% in the experiment with PC-3 prostate. Also, the growth in the experiment with SK-MEL-5 melanoma is 53.4%; in the experiment with UACC-62 melanoma it was 57%; with LOX IMVI melanoma, 27.2%; in the experiment with SK-MEL-28 melanoma, 91.3%; in the experiment with SK-MEL-2 melanoma it was 68.7%; in the experiment on EKVX NSCLC it was 62.2%. Also, the growth was 50.7% with SN12C renal; 44% in the experiment with UO-31 renal; 65.7% in the experiment on TK-10 renal; 67.5% in the experiment on ACHN renal; 53.4% in the experiment with CAKI-1 renal; 61.5% in the experiment on A498 renal. Besides, the growth with CCRF-CEM leukemia is 21.5%; with MOLT-4 leukemia, 52.7%.
Turning to `O=C1/C(=C/c2ccc(Cl)cc2)COc2ccc(O)c(O)c21`, the growth with HCT-15 colon was -1.01% (active); in the experiment with HT29 colon, 15.5%; in the experiment on SNB-75 CNS, 18.2%; in the experiment on SNB-19 CNS, 24.9%; in the experiment with U251 CNS, -57% (active); in the experiment on PC-3 prostate it was -6% (active). The growth in the experiment on SK-MEL-5 melanoma is 56%; in the experiment on UACC-62 melanoma, 4.2% (active); with LOX IMVI melanoma, -84.8% (active); with SK-MEL-28 melanoma, 60.2%; in the experiment with SK-MEL-2 melanoma it was 69.9%; in the experiment on EKVX NSCLC it was 51.7%. The growth with SN12C renal was -51.5% (active); in the experiment with UO-31 renal it was -98.5% (active); with TK-10 renal, 16.7%; with ACHN renal it was -66.3% (active); with CAKI-1 renal, -13.8% (active); with A498 renal, 114%. Moreover, the growth was 4.29% (active) in the experiment on CCRF-CEM leukemia and 3.43% (active) in the experiment with MOLT-4 leukemia.
As to `CCc1ccc(C(=O)/C=C/C23c4ccccc4C(c4ccccc42)C2C(=O)NC(=O)C23)cc1` (stereo not given), the growth in the experiment on HCT-15 colon is -10.3% (active); in the experiment on HT29 colon it was 1.59% (active); in the experiment with SNB-75 CNS, 26.3%; in the experiment on SNB-19 CNS it was 12%; in the experiment on U251 CNS, -25% (active); with PC-3 prostate, 13.3%. Also, the growth in the experiment on SK-MEL-5 melanoma was 10%; in the experiment with UACC-62 melanoma, -6.86% (active); with LOX IMVI melanoma, -68.7% (active); with SK-MEL-28 melanoma, -23.7% (active); in the experiment with SK-MEL-2 melanoma, 3.45% (active); with EKVX NSCLC, 23.2%. The growth was -7.89% (active) with SN12C renal; 22.1% with UO-31 renal; 18% in the experiment with TK-10 renal; 0.0344% (active) in the experiment with ACHN renal; 27.5% with CAKI-1 renal; 5.29% (active) in the experiment on A498 renal. Besides, the growth in the experiment with CCRF-CEM leukemia is 0.462% (active); in the experiment with MOLT-4 leukemia, 2.03% (active).
With `O=C1c2cccc3cccc(c23)C(=O)N1N1C(=O)c2cccc3c(N4CCOCC4)ccc(c23)C1=O`, the growth in the experiment on HCT-15 colon was 101%; in the experiment with HT29 colon it was 107%; with SNB-75 CNS, 58.5%; in the experiment on SNB-19 CNS, 87.8%; in the experiment on U251 CNS it was 90.7%; in the experiment with PC-3 prostate it was 91.2%. Also, the growth with SK-MEL-5 melanoma was 101%; in the experiment with UACC-62 melanoma, 90.5%; with LOX IMVI melanoma it was 90.2%; in the experiment with SK-MEL-28 melanoma, 102%; with SK-MEL-2 melanoma it was 107%; in the experiment with EKVX NSCLC it was 94.1%. In addition, the growth in the experiment with SN12C renal was 88.8%; with UO-31 renal it was 68.7%; in the experiment on TK-10 renal it was 141%; with ACHN renal, 95%; in the experiment with CAKI-1 renal it was 87.4%; in the experiment on A498 renal, 64.3%. Also, the growth in the experiment on CCRF-CEM leukemia was 122%; in the experiment with MOLT-4 leukemia, 108%.
On to `O=C1/C(=C/c2ccc(F)cc2)COc2ccc(O)cc21`, for which the growth is 60.7% with HCT-15 colon; 48.7% in the experiment on HT29 colon; 83.7% with SNB-75 CNS; 90.4% in the experiment with SNB-19 CNS; 60.8% in the experiment on U251 CNS; 89.2% in the experiment with PC-3 prostate. The growth is 98.5% in the experiment with SK-MEL-5 melanoma; 85.2% with UACC-62 melanoma; 22.5% in the experiment on LOX IMVI melanoma; 103% in the experiment on SK-MEL-28 melanoma; 114% with SK-MEL-2 melanoma; 101% in the experiment on EKVX NSCLC. Besides, the growth is 78.4% in the experiment on SN12C renal; 64.5% in the experiment on UO-31 renal; 100% with TK-10 renal; 87.7% with ACHN renal; 75.8% with CAKI-1 renal; 111% in the experiment with A498 renal. Also, the results for the growth in the experiment with CCRF-CEM leukemia and in the experiment on MOLT-4 leukemia were 5.18% (active) and 51.7%, respectively.
`Cc1ccc(CNc2ccc(Cl)cc2NCc2ccc(C)c(O)c2)cc1O`: the growth with HCT-15 colon was 7.28% (active); with HT29 colon, 49.1%; in the experiment with SNB-75 CNS, 41.1%; with SNB-19 CNS, 29.5%; in the experiment on U251 CNS it was 21.9%; in the experiment on PC-3 prostate, 7.21% (active). The growth was 32.7% with SK-MEL-5 melanoma; 38.6% in the experiment on UACC-62 melanoma; 2.86% (active) with LOX IMVI melanoma; 31.9% in the experiment on SK-MEL-28 melanoma; 33.3% in the experiment with SK-MEL-2 melanoma; 80.2% with EKVX NSCLC. The growth in the experiment with SN12C renal is -27.8% (active); with UO-31 renal, 11.9%; with TK-10 renal, 52.3%; in the experiment on ACHN renal, 0.115% (active); in the experiment on CAKI-1 renal, 37.4%; with A498 renal it was 82.2%. Moreover, the growth is 9.13% (active) in the experiment with CCRF-CEM leukemia and -10.5% (active) with MOLT-4 leukemia.
In the case of `CCOC(=O)c1ccc2[nH]c(O)c(C(=Nc3ccc(N(C)C(=O)CN4CCN(C)CC4)cc3)c3ccccc3)c2c1`, the growth in the experiment with HCT-15 colon is -23.6% (active); with HT29 colon, -33.8% (active); in the experiment on SNB-75 CNS, -99.2% (active); in the experiment with SNB-19 CNS, 2.34% (active); in the experiment on U251 CNS, -86.4% (active); in the experiment with PC-3 prostate it was 4.9% (active). For the same compound, the growth was -94% (active) with SK-MEL-5 melanoma; 17% in the experiment on UACC-62 melanoma; -93.2% (active) in the experiment on LOX IMVI melanoma; -11.9% (active) in the experiment with SK-MEL-28 melanoma; -59.2% (active) in the experiment with SK-MEL-2 melanoma; -3.53% (active) in the experiment with EKVX NSCLC. Also, the growth in the experiment with SN12C renal is 11.4%; in the experiment on UO-31 renal, -41.6% (active); in the experiment with TK-10 renal, -70% (active); in the experiment with ACHN renal, 2.92% (active); with CAKI-1 renal, -0.635% (active); in the experiment on A498 renal it was -59.9% (active). The growth in the experiment on CCRF-CEM leukemia is 4.58% (active); with MOLT-4 leukemia, -14% (active).

Source of the values: PubChem BioAssay (NCI).
